Source: PubChem BioAssay
Hits are enriched below; roughly 9% of the tested compounds scored in any of these assays.
IMPase cell inh: membrane-permeable compound that blocks inositol monophosphatase | 120,000 tested, under 10 active | CHO-M1 cells, IP1 accumulation, HTRF TR-FRET ratio | P97697 | inhibition (IP1 accumulation), % at 46.1 µM | AID 901; active means well fitted curve in the direction sought with a large enough effect in the signal ratio, not every such curve was filed as active; inconclusive means small, poorly fitted or top-dose-only effect, or a change in a side signal; inactive means no such curve, though single readings can be large or run the other way; the % refers to the signal ratio;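 further: cells stimulated with carbachol in lithium chloride buffer; higher means more IMPase inhibition seen as more IP1 and lower FRET ratio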
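Measured: the HTRF emission ratio (665/620 nm) plus the 620 nm donor channel, each fitted to the Hill equation to give AC50. Cells were CHO-M1 given compounds up to 46 uM and a 30 min carbachol stimulation at 37C.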
HPGD inh: inhibitors of human 15-hydroxyprostaglandin dehydrogenase (HPGD); P15428; purified HPGD, NADH fluorescence kinetic, PGE2 substrate; Potency, µM, actives largely listed as inhibitors; hit rate 4.3% among 150,000; AID 894
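NADH formation kinetics: reaction with 30 uM PGE2 and 1 mM NAD+ (final), 20 nM enzyme, Tris-HCl pH 8 with Tween 20, after 15 min compound preincubation at room temperature. Fluorescence change, last versus first of five reads.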
ALDH1A1 block: inhibitors of human aldehyde dehydrogenase 1A1. hit rate 7.3% among 220,000. P00352. Purified ALDH1A1, NADH fluorescence, propionaldehyde substrate. Potency, µM (highest dose often 75.3 µM), actives largely listed as inhibitors
Target sequence (P00352 whole entry, looked up): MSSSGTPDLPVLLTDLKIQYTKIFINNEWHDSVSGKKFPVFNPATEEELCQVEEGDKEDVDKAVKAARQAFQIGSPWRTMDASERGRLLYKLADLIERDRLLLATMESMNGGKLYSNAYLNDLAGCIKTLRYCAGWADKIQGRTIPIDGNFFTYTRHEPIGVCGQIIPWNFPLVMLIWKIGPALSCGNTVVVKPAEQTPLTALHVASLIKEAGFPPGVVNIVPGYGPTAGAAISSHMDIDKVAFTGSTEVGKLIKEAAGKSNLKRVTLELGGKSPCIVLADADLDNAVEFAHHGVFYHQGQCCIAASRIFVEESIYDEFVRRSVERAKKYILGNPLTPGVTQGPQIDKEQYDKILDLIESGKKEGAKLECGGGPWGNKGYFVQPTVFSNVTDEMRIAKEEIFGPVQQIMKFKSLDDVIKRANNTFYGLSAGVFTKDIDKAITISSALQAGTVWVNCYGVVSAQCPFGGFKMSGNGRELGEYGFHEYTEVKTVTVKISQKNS
Numbers stand for hits; – = inactive; ? = inconclusive; · = no result shown; [ ] = dose if it differs, or a comment. Unless noted, the call rests on the fitted dose curve; in most records, active means well fitted inhibition curve with a large enough effect (not every such curve was filed as active); inconclusive means small, poorly fitted or top-dose-only effect, or another doubt; inactive means no such curve, though single readings can be large or run the other way.

SMILES	IMPase cell inh	HPGD inh	ALDH1A1 block
COc1ccc(-c2ccc3c(N)c(C(=O)Nc4cccc(C)c4)sc3n2)cc1	–	·	·
O=C(Nc1cc(S(=O)(=O)N2CCOCC2)ccc1N1CCOCC1)C1CCCO1 (stereo not drawn)	·	·	–
Cc1cc(C(=O)c2ccccc2)c(NC(=O)CN2CCOCC2)s1	–	–	–
O=C(c1cc2c(s1)CCCC2)N1CCN(C(=O)C2CCCO2)CC1 (stereo not drawn)	–	–	?
Cc1nc(-c2cccc(NS(C)(=O)=O)c2)cs1	–	–	–
O=C(NCc1n[nH]c(=S)n1-c1cccc(Cl)c1)c1ccc(S(=O)(=O)N2CCCC2)cc1	–	–	4.5µM
Cc1c(N=NC2=C(O)CC(C)(C)CC2=O)c(=O)n(-c2ccccc2)n1C	·	·	10µM
O=C(N/N=C/c1cc2c3c(c1O)CCCN3CCC2)c1ccccc1O	·	–	–
NC(=O)CC(O)c1cccc(Cl)c1 (stereo not drawn)	–	–	–
CSc1nsc(/C=C/Nc2ccc(O)cc2C)c1C#N	·	·	25.1µM
CCC(C)C(=O)Nc1cccc(SC)c1 (stereo not drawn)	·	·	–
COc1ccccc1CNC(=O)C1CCC1	·	14.1µM	–
Cc1cccc(C(=O)c2c(N)sc3c2CCC(C)C3)c1 (stereo not drawn)	–	·	7.9µM
COc1ccc(CCNC(=O)CCNS(=O)(=O)c2cccc3nonc23)cc1OC	–	–	?
O=C(c1ccco1)N1CCN(C2CC(=O)N(c3ccc4c(c3)OCO4)C2=O)CC1 (stereo not drawn)	–	–	?
COc1cccc(-c2nn(-c3ccccc3)cc2CN(C)C(C)c2ccncn2)c1 (stereo not drawn)	·	·	–
O=C(c1noc2c1CCc1ccccc1-2)N1CCCc2ccccc21	–	–	13µM
O=C(c1c[nH]c(C(=O)N2CCN(Cc3ccccc3)CC2)c1)C1CCCCC1	·	·	7.94µM
O=C(CCC(=O)N1CCN(S(=O)(=O)c2ccc(Cl)cc2)CC1)Nc1cccc(Br)c1	·	–	?
COc1ccc(NC(=O)C(C)Oc2ccc(/C(C)=N\O)cc2)cc1 (stereo not drawn)	–	–	–
Cc1occc1C(=O)N/N=C/C1=C(N2CCOCC2)C(=C\c2ccc(Cl)cc2)/CC1	–	–	?
Oc1ccc(-c2n[nH]c(=S)n2-c2ccc3c(c2)OCCO3)c(O)c1	·	14µM	?
O=C(NCCCN1CCCC1=O)c1ccc(Cl)c(NS(=O)(=O)c2ccc(F)cc2)c1	–	–	–
COc1ccc(/C=N/NC(=O)c2csc(-n3nc(C)cc3C(F)(F)F)n2)cc1	–	–	?
COC(=O)C1=C(C(=O)OC)[C@@H]2N(C)c3ccc(OC)cc3[C@@]23C[C@@H](C(=O)OC)N(S(=O)(=O)c2cccs2)C3=N1	·	–	–[13.5 µM]
SMILES	IMPase cell inh	HPGD inh	ALDH1A1 block
C/C(=C/C(=O)N1CCc2ccccc21)C(=O)O	–	–	?
Cc1nn(-c2ccccc2)c(Cl)c1/C=N/Nc1ccc(S(=O)(=O)Nc2ccccc2C(=O)O)cc1[N+](=O)[O-]	–	16µM	?
O=C(NC(=S)NNC(=O)[C@H]1C[C@@H]1c1ccccc1)c1ccc(F)cc1	·	·	25µM
O=C(Nc1cccnc1)c1ccccc1-c1nc(-c2ccccc2F)no1	–	–	11.2µM
O=c1cc(O)nc(SCc2ccc(Cl)cc2)[nH]1	–	–	–
CC1CCCC(NC(=O)Cc2ccc(Br)cc2)C1C (stereo not drawn)	–	16µM	–
COc1ccc(NS(=O)(=O)c2cccs2)cn1	·	·	–
Cc1ccc(S(=O)(=O)N(C)Cc2ccc(C(=O)NN=C(CC(C)C)CC(C)C)cc2)cc1	·	–	7.1µM
CC(C)(C)OC(=O)NCCCCCNC(=O)c1[nH]cnc1C(=O)N[C@@H](CCCCNC(=O)OC(C)(C)C)C(=O)OC(C)(C)C	·	·	–
CCOC(=O)C1=C(C)NC(=O)C1CC(=O)Nc1ccccc1 (stereo not drawn)	–	35.5µM	–
Cc1cccc(C(=O)c2c[nH]cc2-c2ccccc2)c1	·	–	–
CC(=O)Nc1ccc(C(=O)CSc2nnc(-c3ccc(O)cc3)n2CC2CCCO2)cc1 (stereo not drawn)	–	–	?
O=C(CSc1nc2ccccc2o1)N1CCCC1	–	25µM	–
CCc1ccc2nc(N3C(=O)C(O)=C(C(=O)c4ccco4)C3c3cccs3)sc2c1 (stereo not drawn)	–	20µM	–
C[N+](C)(CCCCCC[N+](C)(C)CCCN1C(=O)c2ccccc2C1=O)CCCN1C(=O)c2ccccc2C1=O	–	–	–
COc1ccccc1NC(=O)N1CCCC(c2nc3c(nnn3Cc3ccc(C)cc3)c(=O)[nH]2)C1 (stereo not drawn)	–	·	?
O=Cc1ccc2oc3nc4n(c(=O)c3c(=O)c2c1)CCCS4	–	?	2.5µM
c1ccc(N=P(c2nc3ccccc3o2)(N2CCOCC2)N2CCOCC2)cc1	–	–	–
C[C@@H](NC(=O)c1nc[nH]c1C(=O)N[C@@H](Cc1ccccc1)C(=O)OCc1ccccc1)c1ccccc1	·	·	–
C[C@@H]1C=CCC(=O)OC[C@H](C)C(=O)OC[C@H]2O[C@H]1C=C[C@H]2O	·	·	–[13.5 µM]
CC(C)(C)NC(=O)NC(=O)CSc1cccc(C(F)(F)F)c1	·	·	–
COc1ccc(NS(=O)(=O)c2cccs2)c(OC)c1	–	–	–
COc1cccc(C(=O)Nc2cc(C)ccc2NC(=O)COc2ccccc2)c1	–	·	14µM
CC1=NCC[N@@+]1(CCc1ccccc1)Cc1ccccc1	·	–	–[13.5 µM]
